# Assay outcomes from PubChem.
# sEH activator: activators of human soluble epoxide hydrolase; purified human sEH enzymatic activity, activator screen; AID 717; activation, % at 2 µM; 0.04% of 91,000 active; P34913; in the data active = activation above about 37%
# CYP2C9 act: increases human cytochrome P450 2C9 activity | P11712 | recombinant CYP2C9, luciferin-H conversion, luminescence; hits give high values; factor 1 = untreated enzyme, 0 = blocked | activation factor at 5 µM | 1.4% of 96,000 active;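 active = activation factor of 2 or more for CYP2C9 at a 5 µM dose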
# sEH inh: soluble epoxide hydrolase (human) inhibition; P34913; recombinant human sEH enzymatic activity assay; inhibition, % at 2 µM; 0.34% of 91,000 active; in the data active = inhibition above about 80%
# CYP2C19 inh: inhibitors of human CYP2C19; P33261; CYP2C19 Supersomes, luciferin-H EGE luminescence, 30 min; inhibition, % at 5 µM; 21% of 96,000 active;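 active = CYP2C19 inhibition above a set limit at 5 µM in the primary screen, cut at about 50% in these data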
# Target sequence (P33261 whole entry, looked up): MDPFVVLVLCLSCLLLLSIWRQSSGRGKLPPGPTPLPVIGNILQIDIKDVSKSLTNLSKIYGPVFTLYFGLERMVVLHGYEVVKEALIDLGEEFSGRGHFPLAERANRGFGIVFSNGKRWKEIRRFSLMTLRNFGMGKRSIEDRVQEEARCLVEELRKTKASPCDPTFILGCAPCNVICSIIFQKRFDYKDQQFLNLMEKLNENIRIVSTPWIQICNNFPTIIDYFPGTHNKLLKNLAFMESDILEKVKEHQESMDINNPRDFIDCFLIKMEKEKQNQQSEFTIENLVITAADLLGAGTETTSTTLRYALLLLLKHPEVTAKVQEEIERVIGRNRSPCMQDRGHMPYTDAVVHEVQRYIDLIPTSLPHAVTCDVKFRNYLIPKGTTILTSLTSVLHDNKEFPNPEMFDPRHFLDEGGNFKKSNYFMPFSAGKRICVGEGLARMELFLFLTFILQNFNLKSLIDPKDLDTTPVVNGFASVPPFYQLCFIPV
# CYP2C19 activ: activators of human cytochrome P450 2C19 | P33261 | recombinant CYP2C19, luciferin-H EGE luminescence; hits give high values; 0 = fully inhibited enzyme, 1 = untreated enzyme | 96,000 tested, under 10 active | AID 1025 | activation factor at 5 µM;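 active = activation factor of at least 2 at 5 µM in the primary screen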
# CYP2C9 inh: blocks human cytochrome P450 2C9. P11712. inhibition, % at 5 µM. 20% of 96,000 active. CYP2C9 Supersomes, luciferin-H conversion, luminescence. AID 777;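 active = blocking of liver enzyme CYP2C9 beyond about 50% at 5 µM, limit read from the data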
# Numbers stand for hits; i = inactive; nt = no result given. In the library only some 27% were active in any assay of this set; here they are far more common.
SMILES,sEH activator,CYP2C9 act,sEH inh,CYP2C19 inh,CYP2C19 activ,CYP2C9 inh
COC(=O)CNC(=O)CN1c2cccc3cccc(c23)S1(=O)=O,i,2.1,i,i,i,i
O=C(C1CC(c2ccc(F)cc2)=NO1)N1CCCc2ccccc21 (stereo unspecified),i,2.4,i,52,i,i
O=C(CCC1CCCCC1)Nc1ccccc1O,i,i,i,93,i,64
CCCOc1ccc(N2C(=O)CC(N(CCc3ccc(OC)cc3)C(=O)c3cccc(F)c3)C2=O)cc1 (stereo unspecified),i,i,i,62,i,58
O=C(Nc1ccccc1Oc1ccccc1)C1CC1,nt,i,nt,70,i,i
CCOC(=O)c1c(N)sc2c1CCC1C(=O)N(C3CCCCC3)C(=O)C21 (stereo unspecified),i,i,i,90.6,i,90.0
Cn1c(-c2ccc3c(c2)OCO3)cnc1NCc1ccc(Cl)cc1,i,i,i,66.5,i,98.6
Cc1ccc2[nH]c(=O)c(CN(Cc3ccc4c(c3)OCO4)Cc3nnnn3C3CCCC3)cc2c1,nt,i,nt,i,i,61
C=CCSc1nncn1/N=C/c1ccc(OC)cc1,i,i,i,82,i,i
COc1ccc(OC)c(C2CC(=O)N3CN(c4ccccc4F)CSC3=C2C#N)c1 (stereo unspecified),i,i,i,i,i,89
COc1ccccc1C(=O)Nc1nnc(-c2ccc3c(c2)CCCC3)o1,i,2.1,i,75,i,i
Cc1ccc(NC(=O)CCC(=O)OCCCC(F)(F)C(F)(F)F)cc1,i,i,i,i,i,i
NS(=O)(=O)c1cccc(NC(=O)Cn2cnc3ccccc3c2=O)c1,i,i,i,i,i,i
CCOC(=O)C1CCCN(C(=O)c2cc(Nc3ccc(OC)cc3OC)nc3ccccc23)C1 (stereo unspecified),i,i,i,64,i,98
COc1ccc(C2=NN(C(=O)CSc3cn(C)c4ccccc34)C(c3ccc(OC)cc3)C2)cc1 (stereo unspecified),i,i,i,50,i,62
CCCN1C(=O)C(O)(C2CC(=O)CC(C)(C)O2)c2ccccc21 (stereo unspecified),i,i,i,i,i,i
O=C(Nc1cccnc1)C1(F)C(F)(F)C(F)(F)C(F)(F)C(F)(F)C1(F)F,i,i,i,i,i,i
CCC(C)NC(=O)CSC1=Nc2ccccc2C2=NC(CC(=O)NCc3ccc(F)cc3)C(=O)N12 (stereo unspecified),i,i,i,i,i,i
C=CCNCCCCOc1c(Cl)cc(C)cc1Br,i,i,i,57,i,i
Cc1ccc(C2=N/C(=C/N3CCOCC3)C(=O)O2)cc1,i,i,i,i,i,i
CCc1c(C)[nH]n(-c2ccc(Oc3ccccc3)c(S(=O)(=O)O)c2)c1=O,i,i,i,i,i,i
O=C(Nc1nnc(CCS(=O)(=O)c2ccc(Br)cc2)s1)c1ccc([N+](=O)[O-])cc1,i,i,i,i,i,i
COc1ccc(-c2nc(C#N)c(NC(C)C)o2)cc1,i,i,i,86,i,i
CC(C)COC(=O)C1[C@H]2C(=O)N(Cc3cccs3)C[C@]23C=C[C@H]1O3 (stereo partly specified),i,i,i,i,i,i
O=C(Nc1nccs1)c1sc2ccccc2c1Cl,i,i,i,i,i,i
SMILES,sEH activator,CYP2C9 act,sEH inh,CYP2C19 inh,CYP2C19 activ,CYP2C9 inh
Cn1nnnc1SCCNCc1ccc(Cl)cc1,i,i,i,84.5,i,i
COc1ccccc1C1NC(c2ccccc2OC)C(C)C(=O)C1C (stereo unspecified),i,i,i,100.0,i,66.8
COc1ccc(C2CCCN2C(=O)Nc2cccc(C(C)=O)c2)cc1OC (stereo unspecified),nt,i,nt,i,i,i
CN(C)NC(=S)Nc1ccc(Cl)cc1,i,i,i,91.1,i,i
COc1ccc(C(=O)N(CCCO)Cc2cc3c(C)ccc(C)c3[nH]c2=O)cc1OC,i,i,i,i,i,i
CCCn1cc(NC(=O)c2cc3n(n2)C(C(F)(F)F)CC(c2ccccc2)N3)cn1 (stereo unspecified),i,i,i,i,i,i
O=C(O)CCc1ccc(-c2ccccc2)n1Cc1ccco1,i,i,i,62.7,i,i
CCOC(=O)C1=C(C)NC(C)=C(C(=O)OCC)C1C(=O)OCC(=O)c1ccc2c(c1)OCCO2,i,i,i,68,i,85
CCCN(CCC)Cc1c(C(=O)OCC)nnn1-c1nonc1N,i,i,i,i,i,i
CC/C(=N\O)c1ccc(O)c(OC)c1,nt,i,nt,i,i,i
CCN(CC)S(=O)(=O)c1ccc(NC(=O)CN(c2cccc(C)c2)S(C)(=O)=O)cc1,i,nt,i,nt,nt,nt
CCOC(=O)N1CCN(C(=O)/C(=C/c2ccccc2OC)NC(=O)c2ccccc2)CC1,i,i,i,i,i,i
CCCC(=NCc1ccccc1)C1=C(O)C(C(=O)OC)C(C)(C)CC1=O (stereo unspecified),i,i,i,92.8,i,63.6
COc1ccc(S(=O)(=O)O/N=C2\CCCc3ccccc32)cc1,i,i,i,i,i,i
O=C(c1cc(-c2ccccc2)on1)N1CCN(C(=O)c2ccco2)CC1,i,i,i,i,i,i
CC(C)Oc1snc(Cl)c1C(N)=O,i,i,i,i,i,i
COc1ccc(OC)c(NS(=O)(=O)c2ccc3c(c2)CCC(=O)N3)c1,i,i,i,53,i,i
Cc1cc(C)n2c(SCc3ccccc3Cl)nnc2n1,i,2.8,i,i,i,i
COc1ccc(CN=C2Nc3ccccc3CS2)cc1,i,i,i,i,i,i
CC1CCCN(C2=NC(=O)/C(=C/c3cn(-c4ccccc4)nc3-c3cccc(S(=O)(=O)N(C)C)c3)S2)C1 (stereo unspecified),nt,i,nt,i,i,65.4
COc1ccc(N(CC(=O)NN=C2CCCC2)S(=O)(=O)c2ccccc2)cc1,i,i,i,51,i,i
CCOc1cccc(C2C(C#N)=C(N)Oc3cc(C)oc(=O)c32)c1OCC (stereo unspecified),i,i,i,i,i,89.5
COc1ccc(OC)c(S(=O)(=O)Nc2cc(OC)c(Cl)cc2OC)c1,i,i,i,57.1,i,55.5
COc1ccc(-c2nn(C)c(=O)c3ccccc23)cc1NC(=O)Cn1nc(-c2ccccc2)c2ccccc2c1=O,i,i,i,i,i,72.3
Cc1cc(/C=N/n2cnnc2)c(C)n1-c1ccc(OCc2ccc(Cl)cc2Cl)cc1,i,i,i,i,i,i
COCCCNC(=O)CCn1c(=O)c2ccccc2n(CC(=O)Nc2ccccc2C)c1=O,nt,i,nt,i,i,i
CCOC(=O)c1c(C)oc2c1c(C=NC1CCS(=O)(=O)C1)c(O)c1ccccc12 (stereo unspecified),i,i,i,i,i,i
CCCOc1ccccc1Cn1c(=O)oc2ccc(C)cc21,i,i,i,96.1,i,84.5
c1ccc(OCCCc2nc(-c3ccncc3)no2)cc1,i,i,i,97.7,i,89.5
